# Sa ugtP lethal – growth inhibition of S. aureus ugtP deletion strain; 330,000 compounds, 0.54% hits; growth inhibition, % (concentration not given with the values); AID 1259309; S. aureus RN4220 ugtP deletion, OD600 growth, 16 h; in the data active = growth inhibition above about 68%;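 note: plate controls were untreated wells for no effect and antibiotic for full effect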
# BJeLR viability – BJeLR cell viability loss. BJeLR (HRASV12) viability, CellTiter-Glo ATP luminescence, 48 h. inhibition, % (no concentration beside the values). 300,000 compounds, 0.17% hits; in the data active = inhibition above about 50%
# RecA intein inh – inhibitors of M. tuberculosis RecA intein splicing | P9WHJ3 | cell-free RecA intein splicing, fluorescence | inhibition, % (concentration not given with the values) | 290,000 compounds, 0.75% hits | AID 2221; in the data active = inhibition above about 30%;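 note: 0% = vehicle wells and 100% = reference inhibitor control wells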
# Target sequence (P9WHJ3 whole entry, looked up): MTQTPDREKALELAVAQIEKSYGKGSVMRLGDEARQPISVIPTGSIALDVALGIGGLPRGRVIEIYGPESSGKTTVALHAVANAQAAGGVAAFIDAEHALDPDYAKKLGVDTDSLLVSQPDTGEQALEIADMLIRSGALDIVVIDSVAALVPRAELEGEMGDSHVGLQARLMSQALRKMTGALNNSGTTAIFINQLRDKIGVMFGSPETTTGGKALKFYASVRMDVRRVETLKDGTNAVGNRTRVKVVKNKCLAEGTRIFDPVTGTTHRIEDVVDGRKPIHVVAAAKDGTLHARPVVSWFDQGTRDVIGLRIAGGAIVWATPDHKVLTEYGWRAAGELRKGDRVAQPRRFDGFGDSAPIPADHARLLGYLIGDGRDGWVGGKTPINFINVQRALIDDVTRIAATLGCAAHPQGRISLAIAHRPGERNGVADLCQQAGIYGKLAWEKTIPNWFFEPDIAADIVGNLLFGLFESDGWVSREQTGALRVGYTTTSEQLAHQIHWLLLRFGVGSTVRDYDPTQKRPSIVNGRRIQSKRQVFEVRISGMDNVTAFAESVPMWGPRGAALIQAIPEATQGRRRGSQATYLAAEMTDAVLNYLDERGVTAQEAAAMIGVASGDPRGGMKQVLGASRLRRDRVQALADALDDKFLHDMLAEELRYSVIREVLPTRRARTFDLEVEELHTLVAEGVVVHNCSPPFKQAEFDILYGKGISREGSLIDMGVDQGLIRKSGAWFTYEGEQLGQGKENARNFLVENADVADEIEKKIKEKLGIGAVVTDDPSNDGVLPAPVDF
# Mtb hypoxia rep – inhibitors of hypoxia-regulated fluorescent reporter in Mycobacterium tuberculosis; M. tuberculosis hypoxia-regulated fluorescent reporter, fluorescence; fluorescence inhibition, % (concentration not given with the values); 300,000 compounds, 0.1% hits; AID 1159583; in the data active = fluorescence inhibition mostly above about 23%, no sharp cut-off; inactive = mostly below about 17%
# RN4220 kill – S. aureus RN4220 growth inhibition; inhibition, % (concentration not given with the values); 330,000 compounds, 0.33% hits; OD600, 16 h; in the data active = inhibition above about 85%;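 note: plate controls were untreated cells for no effect and reference antibiotic for full effect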
# CCHF vOTU inh-1 – CCHFV vOTU protease inhibition; Pep-AMC fluorescence; inhibition, % at 11.5 µM; 370,000 compounds, 0.55% hits; note: 0% = vehicle wells with enzyme and 100% = no enzyme wells
# CCHF vOTU inh-2 – confirmation of CCHF virus vOTU protease inhibitors. shares compounds with CCHF vOTU inh-1. Recombinant CCHFV vOTU, Pep-AMC fluorescence. inhibition, % at 11.5 µM. 1,900 compounds, 17% hits. AID 686976
# The depositor's hits bear a star; . = no result given; ! = repeats disagree. Shown are actives, neighbours in structure and some others; about 1.6% of the full set was active somewhere. Cut-off read from the data, not from the text of the source, unless noted: active = inhibition above about 30%; inactive = the rest.
SMILES,Sa ugtP lethal,BJeLR viability,RecA intein inh,Mtb hypoxia rep,RN4220 kill,CCHF vOTU inh-1,CCHF vOTU inh-2
Cc1ccc(C(=O)OCC(=O)Nc2cc(C(C)(C)C)nn2-c2ccccc2)c(O)c1,11,-4,1,7,1,33*,-6
C[C@@H]1CC=C[C@H]2[C@H]1C(=O)N(Cc1ccccc1)[C@H]2c1ccc2ccccc2c1/C=C/c1ccccc1,.,-3,-2,.,.,-8,.
Cc1ccc(S(=O)(=O)NC(C(=O)N2CCC(C(=O)NCC(=O)O)CC2)C(C)C)cc1 (configuration not stated),-2,.,.,4,5,.,.
CC(=O)C1CCC2C3CC(C)C4=CC(=O)CC[C@]4(C)C3C(O)C[C@]12C (some centres not stated),-3,.,.,6,13,.,.
CC(C)(C)c1ccc(C(=O)N2CCOC23CCCCC3)cc1,.,.,.,.,.,34*,-15
O=C(O)CN1C(=O)/C(=C\c2cc(Br)ccc2OCc2ccc([N+](=O)[O-])cc2)SC1=S,-13,2,14,-4,-4,32*,19
CCCCCC1CN(CCCC)C(=O)C1CC(=O)NCc1ccc(OC)cc1 (configuration not stated),-8,.,.,6,5,.,.
COC(=O)c1nn(-c2ccccc2)c2nnc(Cc3ccc(C)cc3)c(=O)n12,14,7,-2,10,1,32*,-16
CCOc1ccc(-n2c(=S)sc3c(=O)n(-c4ccc(F)cc4)c(SCC(=O)O)nc32)cc1,8,-1,0,-3,4,34*,-5
CCCOc1ccc(CSc2n[nH]c(C)n2)cc1,.,-4,1,.,.,-12,.
CCCCCCNC(=O)NC(C(=O)NCCCC1CN2C(=NCC2Cc2ccccc2)N1CCc1cccc(OC)c1)C(C)C (configuration not stated),-5,.,.,.,-6,.,.
CN(C)c1ccc(N/C=C/C(=O)c2ccco2)cc1,-10,2,-2,14,7,68*,-2
Cc1noc(NS(=O)(=O)c2ccc(NC(=O)c3oc4ccc(Cl)cc4c3C)cc2)c1C,-2,-5,2,-2,12,35*,20
O=C(NC1CC1)C1=CC(c2c[nH]c3ccccc23)CC(OCCCCO)O1 (configuration not stated),-3,.,.,3,1,.,.
CCOc1ccc(C(=O)C(CN2CCOCC2)c2ccccc2)cc1 (configuration not stated),35,0,10,14,16,-11,.
COc1cccc(-c2cc(NC=O)c3ncc(-c4cccc(C(=O)N(C)C)c4)n3c2)c1,.,.,.,.,.,31*,-11
COc1ccc(NC2=C(NC(C)=O)C(=O)c3ccccc3C2=O)cc1,2,6,5,2,25,4,.
Cc1cc(=O)[nH]c(N/N=C/C=C/c2ccccc2)n1,.,-4,-7,.,.,35*,-3
Nc1c(N(Cc2ccco2)C(=O)COc2ccccc2Cl)c(=O)[nH]c(=O)n1Cc1ccccc1,4,.,.,1,4,31*,-15
COC(=O)C1=C(C(=O)OC)C2N(C)c3ccc(OC)cc3[C@@]23CC(C(=O)OC)N(C(=O)c2ccco2)C3=N1 (some centres not stated),7,.,.,23,4,.,.
O=C(CCC(=O)Nc1ccc(Cl)cc1Cl)N/N=C/c1ccc([N+](=O)[O-])o1,.,-2,5,.,.,39*,-5
COC(=O)C1=C(c2ccc(-c3ccccc3)c(F)c2)CC2CCC1N2C(=O)NCc1ccco1 (configuration not stated),-20,.,.,-1,7,.,.
CCN1C(=O)C2C(c3ccc(C)cc3)N3C(=O)N(c4cccc(Cl)c4)C(=O)[C@@]3(Cc3ccccc3)C2C1=O (some centres not stated),6,.,.,-3,16,.,.
COc1cc(/C=N/Nc2nncn2N)ccc1OCc1c(C)no[n+]1[O-],.,-9,-4,.,.,97*,-8
c1cncc(-c2ccc3ncnc(NCc4ccc5c(c4)OCO5)c3c2)c1,1,.,.,9,9,9,.
SMILES,Sa ugtP lethal,BJeLR viability,RecA intein inh,Mtb hypoxia rep,RN4220 kill,CCHF vOTU inh-1,CCHF vOTU inh-2
Cn1c(NC(=O)c2ccco2)c(-c2ccc(Cl)cc2)c(=O)c2ccccc21,-1,4,.,-2,1,3,.
Cc1[nH]cnc1CN1CCc2c(c3ccccc3n2C)C1=O,-2,-6,-2,-4,0,72*,24
CCCCN1C(=O)C(NC(C)=O)c2cc(Br)ccc21 (configuration not stated),10,1,-4,.,6,5,.
COc1cc(/C=C(\C#N)C(N)=O)ccc1OCc1c(C)no[n+]1[O-],12,-1,1,4,3,1,.
CCOC(=O)c1sc(N2C(=O)C(O)=C(C(=O)c3ccco3)C2c2cccc(Cl)c2)nc1C (configuration not stated),.,12,3,.,.,42*,1
COc1ccc(/C=N/Nc2nncn2N)cc1Br,.,-11,-2,.,.,91*,4
CCc1ccc(C=C2SC(=S)N(CC(=O)Nc3nc4ccccc4s3)C2=O)cc1,-16,.,.,6,0,.,.
Cc1ccc([C@H]2C(C(=O)O)=CC[C@@H](c3ccc(Cl)c(Cl)c3)N2S(=O)(=O)c2ccc(C)cc2)cc1,53,.,.,-3,40,40*,11
CC1(C)CC(=O)C2=C(C1)c1c(ccc3ccccc13)NC2c1ccc(C(=O)O)cc1 (configuration not stated),-1,6,-37,2,8,-109,.
CC(=O)N(C)c1ccc(N=Cc2cc3c(cc2[N+](=O)[O-])OCO3)cc1,6,-9,-5,9,1,34*,31*
CC(C)(C)OC(=O)N1CCCC(C(=O)Nc2cccc(C(=O)NCCCCc3ccccc3)c2)C1 (configuration not stated),.,.,.,.,.,35*,-3
O=C(COC(=O)c1ncc(Cl)c(Cl)c1Cl)Nc1ccccc1OC(F)F,-4,4,0,-6,-4,19,.
Cc1cc(C(F)(F)F)nc(SCc2ccc(C(=O)O)o2)n1,-6,-7,4,9,5,41*,-10
COc1ccc(S[C@@H](CCN2CC[C@H](NC(=O)OCc3ccccc3)CCC2=O)c2ccccc2)cc1,.,.,.,.,.,36*,2
COc1cc(C(=O)NNC(=S)NC(=O)c2ccc(Cl)cc2)cc(OC)c1OC,13,2,-5,-5,48,30*,-4
CCOc1ccc(NC(=S)Nc2ccc3nsnc3c2)cc1,-3,-1,26,.,0,118*,92*
CC(C)(C)c1nnc(NN=Cc2ccccc2O)n(N)c1=O,-2,.,.,-4,5,.,.
CCOC(=O)c1c(S(=O)(=O)NCC(=O)NCc2ccc(C)cc2)c(C)n(C)c1C,2,1,-1,5,4,42*,-12

# Screens as filed in PubChem BioAssay.
